Out of some 320,000 compounds screened, about 1,000 (0.31%) were called active.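 How the source made its calls: active means activation above the mean of all tested compounds plus 3 SD, cutoff set per screening run (cut at about 20% in these data); inactive means the rest.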 The list comes from a sample in which actives are over-represented; it also holds similar structures and randomly drawn compounds.
biological target: Oxytocin receptor (Homo sapiens) (UniProt P30559); assay: human OXTR agonists, primary screen, fluorescence, CHO-OTR cells, Fluo-8 calcium (AID 2435); conditions: Fluo-8 calcium fluorescence, at 3 µM, stronger effect = higher value, normalized: DMSO 0%, oxytocin 100%;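 further: peak over basal fluorescence ratio from a 100 s FLIPR kinetic read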
Sequence (P30559 whole entry, looked up): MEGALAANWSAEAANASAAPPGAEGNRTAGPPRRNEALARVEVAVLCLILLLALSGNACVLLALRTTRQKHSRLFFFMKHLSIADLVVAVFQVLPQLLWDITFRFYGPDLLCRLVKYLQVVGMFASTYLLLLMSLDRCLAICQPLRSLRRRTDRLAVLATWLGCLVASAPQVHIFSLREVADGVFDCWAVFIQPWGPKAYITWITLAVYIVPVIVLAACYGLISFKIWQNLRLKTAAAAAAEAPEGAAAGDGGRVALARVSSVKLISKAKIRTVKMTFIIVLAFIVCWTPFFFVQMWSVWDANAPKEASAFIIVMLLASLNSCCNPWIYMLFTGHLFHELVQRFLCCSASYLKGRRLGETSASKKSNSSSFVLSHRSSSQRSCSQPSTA

Compound	activation
Cc1ccc(C)c(CN2CCC(CNC(=O)Nc3ccc(C)c(F)c3)CC2)c1	2.73% (inactive)
CC1=CC(C)(C)NC(=S)N1c1ccccc1	-0.69% (inactive)
Cc1nn(C)cc1N1C(=O)c2cccc3c(N)ccc(c23)C1=O	70.2% (active)
C=CCN1C(=NC(=O)COc2ccccc2)SC2CS(=O)(=O)CC21 (stereo unspecified)	1.7% (inactive)
CCOC(=O)C1=C(NC(=S)NC(=O)c2ccccc2)c2ccccc2CC1(C)C	25.1% (active)
c1ccc2c(CCN3CCNC[C@H]3Cc3cccc4ccccc34)cccc2c1	8.2% (inactive)
CCc1c(C)sc(NC(=O)OC)c1C(=O)N1CCOCC1	-0.45% (inactive)
COc1ccc(CCC(=O)c2ccc(OC)cc2)cc1	-2.31% (inactive)
CC1CN(S(=O)(=O)c2ccc(C(=O)NN3CCN(C)CC3)cc2)CC(C)O1 (stereo unspecified)	0.04% (inactive)
CCOc1ccc(/C=C(/NC(=O)c2ccccc2)C(=O)NCCC(=O)O)cc1	0.74% (inactive)
COc1ccc(C(=O)NC(=S)NC2CCCCC2)cc1	-1.13% (inactive)
COc1ccc(-c2csc3ncnc(N4CCN(S(=O)(=O)c5ccccc5C#N)CC4)c23)cc1	-0.22% (inactive)
COc1ccc(Cl)cc1NC(=O)NCC1CCN(Cc2ccccc2F)CC1	19.8% (active)
O=C(NCc1ccccc1Cl)C1CCN(c2ncnc3c2nc2n3CCCCC2)CC1	0.32% (inactive)
COc1ccccc1OCCNCC(O)COc1cccc2[nH]c3ccccc3c12 (stereo unspecified)	20.7% (active)
C=CCSc1nc(N)cc(=O)[nH]1	0.06% (inactive)
Cc1cccc(OCCC(=O)Nc2cc(S(=O)(=O)N3CCCCC3)ccc2N2CCOCC2)c1	-0.97% (inactive)
CCc1nn(CCCC(=O)NC(C)c2ccccc2)c(=O)c2cc3occc3n12 (stereo unspecified)	-0.99% (inactive)

Compound	activation
CN(C)S(=O)(=O)c1ccc(NC(=O)N2CCOCC2)cc1	-0.79% (inactive)
CCc1ccc(C2N3CC4([N+](=O)[O-])CN2CC([N+](=O)[O-])(C3)C4(C)C)cc1 (stereo unspecified)	-1.26% (inactive)
CCN1/C(=C\c2ccc3ccccc3[n+]2CC)Sc2cc(C)ccc21	23.2% (active)
Cc1cc(S(=O)(=O)N2CCOCC2)ccc1OCC(=O)Nc1cccc(C(F)(F)F)c1	0.91% (inactive)
COc1ccc(Cn2c(O)c(/C=C3/C=CC=N3)c(=O)[nH]c2=O)cc1	-0.07% (inactive)
C=C(C)CSc1nnc(-c2ccc(C)cc2)n1N	-2.48% (inactive)
CCOc1cc(/C=C/c2nc3ccccc3c(=O)[nH]2)cc(Br)c1OC	0.74% (inactive)
COc1cc(OC)cc(C(=O)NCC(=O)OCC(=O)NC(C)CCc2ccccc2)c1 (stereo unspecified)	-0.13% (inactive)
Cc1cccc(NC(=S)NCCc2ccc(Cl)cc2)c1C	-1.48% (inactive)
Cc1ccc(S(=O)(=O)N(C)C)cc1NC(=O)C1Cc2ccccc2CN1C(=O)c1ccco1 (stereo unspecified)	-0.61% (inactive)
CC(CO)(CO)NC(=O)c1ccc(=O)[nH]n1	45.8% (active)
Cc1cc(N)n2nc(-c3ccc(C(C)(C)C)cc3)cc2n1	-1.18% (inactive)
COc1cccc2cc(S(=O)(=O)c3ccc(C)cc3)/c(=N/NS(=O)(=O)c3ccc(C)cc3)oc12	-0.02% (inactive)
COc1ccccc1CNS(=O)(=O)c1cc2c3c(c1)CCC(=O)N3CCC2	2.19% (inactive)
CCOc1cc(/C=C2/C(=N)N3OC(C)=CC3=NC2=O)ccc1OC	-0.04% (inactive)
CC1=CC2=NC(=O)/C(=C/c3coc4ccccc4c3=O)C(=N)N2O1	30.4% (active)
Cc1cccc(NC(=O)C(C)N2C(=O)C3C4CC(C(Br)C4Br)C3C2=O)c1 (stereo unspecified)	8.44% (inactive)
CCCCc1nc(NCCN)c(C#N)c2c1CSC(C)(C)C2	7.89% (inactive)
